PubChem BioAssay (NCATS)
Inconclusive results are not listed. Calls of active or inactive are those of the source. Unless noted, the call rests on the fitted dose curve; in most records, active means well fitted curve in the direction sought with a large enough effect; inconclusive means small, poorly fitted or top-dose-only effect, or another doubt; inactive means no such curve, though single readings can be large; an effect the other way counts as inactive or inconclusive.

Key:
[1] = biological target: Ubiquitin carboxyl-terminal hydrolase 2 (Homo sapiens) (UniProt O75604); test: qHTS Validation Assay for Inhibitors of Ubiquitin-specific Protease USP2a Using CHOP2 as the Reporter (AID 463106);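 further: plate controls were DMSO for no effect and full inhibition by NEM for full effect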
Method in brief: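 Readout was coupled fluorescence (Ex 485/Em 531 nm), read 60 min after adding 25 nM final Ub-CHOP2 and 25 nM reporter substrate. Beforehand, 10 nM final USP2 core had 30 min at RT with compound in pH 8.0 buffer. Curves were fitted after normalization to NEM and flagged for artifacts using time-zero reads.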

[2] = biological target: DNA polymerase III PolC-type (Bacillus subtilis (strain 168)) (UniProt P13267); test: qHTS Validation Assay for the Inhibitors of DNA Replication in Gram-Positive Bacteria (AID 485295);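 further: reconstituted holoenzyme with PolC plus beta clamp SSB and primase; PicoGreen fluorescence of double-stranded DNA made on primed circular M13 template; series mostly up to about 57 µM; 0% = DMSO wells and -100% = EDTA-quenched background wells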
Method in brief: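 Inhibition of DNA synthesis by the reconstituted PolC holoenzyme, monitored through PicoGreen staining of dsDNA formed from ssM13Gori, dNTPs and NTPs, with compound preincubation and room-temperature reaction.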

[3] = biological target: Tumor susceptibility gene 101 protein (Homo sapiens) (UniProt Q99816); test: qHTS Validation Assay for Iinhibitors of HIV-1 Budding by Blocking the Interaction of PTAP/TSG101 (AID 485342; calls by dose curve; further: 0% is about no effect)
Method in brief: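 Compound wells held the Tsg101 binding domain (10 uM) and a FITC-conjugated PTAP peptide (50 nM) in buffer at pH 7.5 containing 0.15 M NaCl and 0.01% Tween 20; polarization was recorded after 20 min, r.t.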

[4] = qHTS Validation Assay to Find Inhibitors of Chronic Active B-Cell Receptor Signaling (AID 485345; active means well fitted curve in the direction sought with a large enough effect in the main read-out, with a control signal flat, not every such curve was filed as active;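 further: 0% = untreated basal cells and 100% = 10 µM MG-132 proteasome inhibitor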)
Method in brief: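 Read-out: ratio of filter-corrected green (IkappaBalpha fusion) to red (native) luciferase signal in doxycycline-induced TMD8 cells after 4 h at 37C. Titration spanned 46 uM–3 nM; Data were normalised to basal cells and 10 uM MG-132 wells.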

[5] = biological target: Beta-2 adrenergic receptor (Homo sapiens) (UniProt P07550); test: qHTS validation assay of beta-arrestin-biased ligands of beta2-adrenergic receptor (AID 485366); further: 0% is about no effect
Method in brief: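 Agonism was measured as beta-arrestin recruitment to recombinant beta2-AR, releasing tTA to drive luciferase. Cells were exposed for 18 hr at 37 degrees C to a series up to 46 microM. %Activity from corrected luminescence gave concentration-response curves.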

[6] = Quantitative high throughput screen for delayed death inhibitors of the malarial parasite plastid, 96 hour incubation (AID 488745);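 further: luciferase-expressing P. falciparum in erythrocytes at 2% hematocrit and 0.1% parasitemia; series mostly up to about 29 µM; on the % scale 0 is the no-effect control and ±100 the full control effect; nearly all actives have a fitted effect of over 70% in size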
Method in brief: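 Luciferase-expressing P. falciparum, infected RBCs 2% Hct/0.1% parasitemia (final); 96 h cpd exposure, 37 C, 5% CO2; RPMI 1640 + 0.5% Albumax, bicarbonate, gentamycin. Readout: luminescence loss = growth inhibition.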

[7] = Quantitative high throughput screen for delayed death inhibitors of the malarial parasite plastid, 48 hour incubation (AID 488752); further: on the % scale 0 is the no-effect control and ±100 the full control effect; nearly all actives have a fitted effect of over 65% in size
Method in brief: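 Luciferase-expressing P. falciparum in RBCs, 2% Hct, 0.1% parasitemia final; RPMI 1640 + 0.5% Albumax; 48 h, 37 C, 5% CO2; luminescence readout, signal drop = growth inhibition.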

[8] = biological target: Thioredoxin reductase 1, cytoplasmic (Rattus norvegicus) (UniProt O89049); test: qHTS Assay for Substrates of Mammalian Selenoprotein Thioredoxin Reductase 1 (TrxR1) (AID 488772);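 further: series mostly up to about 57 µM; 0% is about no effect; a drop in NADPH fluorescence below the no-compound background marks a TrxR1 substrate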
Method in brief: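 In this dual-purpose format, potential substrates are identified from the first fluorescence read after selenite addition, not from the 8-minute delta. Rat enzyme is preincubated with NADPH and then with compound at ~22 deg C.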

[9] = biological target: Thioredoxin reductase 1, cytoplasmic (Rattus norvegicus) (UniProt O89049); test: qHTS Assay for Inhibitors of Mammalian Selenoprotein Thioredoxin Reductase 1 (TrxR1) (AID 488773); conditions: Potency: inhibition;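 further: drop in NADPH fluorescence over an 8 min run after selenite addition; series mostly up to about 57 µM; on the % scale 0 is the no-effect control and ±100 the full control effect; nearly all actives have a fitted effect of over 40% in size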
Method in brief: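 Inhibition is scored from the loss of NADPH fluorescence between first and last reads of an 8-min kinetic run. Selenite (400 uM) was the substrate, added after 15 min compound preincubation at room temperature.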

[10] = biological target: Flap endonuclease 1 (Homo sapiens) (UniProt P39748); test: qHTS Validation Assay for the Inhibitors of Human Flap endonuclease 1 (FEN1) (AID 488816); further: on the % scale 0 is the no-effect control and ±100 the full control effect
Method in brief: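 qHTS format: compounds and 10 nM FEN1 incubated 15 min at room temperature before adding 50 nM substrate. Cleavage followed by reads at 0 and 15 min; normalized data fitted to a four-parameter Hill curve.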

[11] = biological target: M-phase phosphoprotein 8 (Homo sapiens) (UniProt Q99549); test: qHTS Validation Assay for Inhibitors for MPP8 Chromodomain Interactions with Methylated Histone Tails (AID 488949);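 further: 50 nM MPP8 with 50 nM peptide preformed then compounds added for 30 min; AlphaScreen signal from MPP8 chromodomain bound to biotinylated H3K9me3 peptide; top concentration of the series differs between compounds; on the % scale 0 is the no-effect control and ±100 the full control effect; nearly all actives have a fitted effect of over 55% in size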
Method in brief: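 Chemiluminescent proximity assay: histidine-tag capture via nickel acceptor beads, biotin peptide via streptavidin donor beads. Protein and peptide each at 50 nM, pH 7.4, with 30 min incubations at room temperature for complex formation, compound exposure and bead binding.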

[12] = biological target: Chromobox protein homolog 1 (Homo sapiens) (UniProt P83916); test: qHTS Validation Assay for Inhibitors of HP1-beta Chromodomain Interactions with Methylated Histone Tails (AID 488953);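 further: loss of AlphaScreen luminescence from HP1-beta binding biotinylated H3K9me3 peptide; series mostly up to about 110 µM; on the % scale 0 is the no-effect control and ±100 the full control effect; nearly all actives have a fitted effect of over 50% in size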
Method in brief: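 AlphaScreen proximity readout: streptavidin donor and Ni-chelate acceptor beads, 10 ug/mL final, 30 min dark, RT. Complex of 50 nM HP1-beta and 50 nM b-H3(1-18)K9me3 formed 30 min, then compound-treated 30 min; PBS pH 7.4/0.01% Tween-20.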

[13] = biological target: Methanococcus maripaludis chaperonin (MmCpn) (UniProt Q6LX38); test: High-Throughput Screening for Modulators of Cytosolic Chaperonin Activity: MmCpn Primary Screen (AID 488978); further: 0% is about no effect
Method in brief: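 HTRF readout (320 nm excitation, 590/665 nm emission) of ADP generated by 50 nM MmCpn hydrolysing 30 uM ATP during 10 min at 37C; compound preincubated 5 min RT.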

[14] = biological target: Thyrotropin receptor (Homo sapiens) (UniProt P16473); test: qHTS Assay for Antagonists of the Thyroid Stimulating Hormone Receptor (AID 488980); further: series mostly up to about 58 µM; 0% is about no effect
Method in brief: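 Inhibition of TSH-stimulated cAMP accumulation was quantified by homogeneous time-resolved FRET in TSHR-transfected HEK293 cells. Agonist: TSH, 4 nM final (EC80).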

[15] = biological target: D(1A) dopamine receptor (Homo sapiens) (UniProt P21728); test: HTS Assay for Allosteric Agonists of the Human D1 Dopamine Receptor: Primary Screen for Agonists (AID 488981); further: 0% is about no effect
Method in brief: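 Calcium flux in an inducible, force-coupled HEK293 Trex D1 line (overnight at 30 C): agonist mode is the 180 s kinetic read after compound; potentiator mode is the following 180 s read after dopamine at EC20.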

[16] = biological target: D(1A) dopamine receptor (Homo sapiens) (UniProt P21728); test: HTS Assay for Allosteric Agonists of the Human D1 Dopamine Receptor: Primary Screen for Antagonists (AID 488983);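 further: calcium flux response to an EC80 dopamine challenge measured with no-wash dye; on the % scale 0 is the no-effect control and ±100 the full control effect; nearly all actives have a fitted effect of over 65% in size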
Method in brief: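 Calcium flux readout, no-wash dye, inducible HEK293 T-REx D1 line (force-coupled). Compound added after 10 s baseline, 180 s kinetic read; then dopamine at EC80, further 180 s read.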

[17] = Validation screen for small molecules that induce genotoxicity in human embryonic kidney (HEK293T) cells expressing luciferase-tagged ELG1 (AID 493106); further: 0% is about no effect
Method in brief: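 qHTS format; 2,000 HEK293T ELG1-luc cells/well; 23 nL compound via pin tool; 16 hr, 37 °C/5% CO2; ONE-Glo, 30 min RT; luminescence read.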

[18] = biological target: Thyrotropin-releasing hormone receptor (Homo sapiens) (UniProt P34981); test: qHTS for Small Molecule Agonists and Allosteric Enhancers of Human TRH Receptor: Validation Screen for Agonists (AID 493127;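 active means calcium activation more than 3 SD above the typical response in the agonist read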;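 further: intracellular calcium rise by fluo-8 fluorescence before TRH EC20 addition; 0% is about no effect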); conditions: TRH receptor agonist cell assay; at 2 µM; stronger effect = higher value
Method in brief: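 Read-out: intracellular calcium release measured kinetically by FDSS (fluo-8, ex 480/em 530 nm), 1 reading/s after a 10-cycle baseline. TRHR cells, 2000/well, cultured 18 h at 33.5C, dye-loaded at room temp. Compound-evoked positive calcium signal flags agonists.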

[19] = Nrf2 qHTS screen for inhibitors: Validation (AID 493153; active means well fitted inhibition curve with a large enough effect in the main read-out, with a control signal flat, not every such curve was filed as active); conditions: viability change: measured here: cytotoxicity max response
Method in brief: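 Concentration-response test in A549 ARE_Fluc reporter cells (5% FBS OPTI-MEM), compound exposure 18-24 h at 37°C, 5% CO2. Cell viability measured first by CellTiter-Fluor fluorescence; ARE-driven luciferase luminescence then measured as Nrf2 activity.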

Chain of M-phase phosphoprotein 8 (Homo sapiens) (Q99549 whole entry, looked up): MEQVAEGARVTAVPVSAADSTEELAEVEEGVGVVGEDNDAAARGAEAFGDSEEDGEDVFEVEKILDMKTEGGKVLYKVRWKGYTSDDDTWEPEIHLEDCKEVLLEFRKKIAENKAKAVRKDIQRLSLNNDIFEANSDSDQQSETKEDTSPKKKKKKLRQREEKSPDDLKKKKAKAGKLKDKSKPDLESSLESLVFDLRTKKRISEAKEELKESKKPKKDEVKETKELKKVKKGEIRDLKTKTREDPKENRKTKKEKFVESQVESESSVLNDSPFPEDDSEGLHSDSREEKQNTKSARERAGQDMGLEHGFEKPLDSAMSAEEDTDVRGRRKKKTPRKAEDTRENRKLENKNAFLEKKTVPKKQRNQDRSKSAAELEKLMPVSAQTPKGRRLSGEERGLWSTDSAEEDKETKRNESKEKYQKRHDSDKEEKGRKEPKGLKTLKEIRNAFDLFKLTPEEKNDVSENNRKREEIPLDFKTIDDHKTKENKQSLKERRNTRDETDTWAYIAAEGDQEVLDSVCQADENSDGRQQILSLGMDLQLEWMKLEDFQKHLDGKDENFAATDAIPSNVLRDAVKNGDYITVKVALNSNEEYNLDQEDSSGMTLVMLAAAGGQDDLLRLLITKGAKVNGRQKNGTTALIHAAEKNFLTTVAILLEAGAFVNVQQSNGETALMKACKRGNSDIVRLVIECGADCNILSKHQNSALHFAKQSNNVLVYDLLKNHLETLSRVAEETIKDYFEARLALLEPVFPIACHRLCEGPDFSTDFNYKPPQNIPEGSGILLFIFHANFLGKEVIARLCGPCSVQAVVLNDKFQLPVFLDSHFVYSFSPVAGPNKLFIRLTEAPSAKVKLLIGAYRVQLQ
Chain of D(1A) dopamine receptor (Homo sapiens) (P21728 whole entry, looked up): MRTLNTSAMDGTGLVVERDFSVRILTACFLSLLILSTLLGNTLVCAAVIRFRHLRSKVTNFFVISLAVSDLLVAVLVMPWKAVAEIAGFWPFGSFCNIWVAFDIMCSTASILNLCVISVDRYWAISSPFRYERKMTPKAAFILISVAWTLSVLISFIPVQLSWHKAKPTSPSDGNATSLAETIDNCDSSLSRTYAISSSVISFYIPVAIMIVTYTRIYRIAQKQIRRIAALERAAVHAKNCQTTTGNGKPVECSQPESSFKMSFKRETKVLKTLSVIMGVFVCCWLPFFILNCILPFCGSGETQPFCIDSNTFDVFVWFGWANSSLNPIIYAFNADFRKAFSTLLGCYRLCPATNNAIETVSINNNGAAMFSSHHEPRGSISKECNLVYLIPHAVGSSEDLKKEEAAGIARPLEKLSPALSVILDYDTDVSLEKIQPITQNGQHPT
Chain of Thioredoxin reductase 1, cytoplasmic (Rattus norvegicus) (O89049 whole entry, looked up): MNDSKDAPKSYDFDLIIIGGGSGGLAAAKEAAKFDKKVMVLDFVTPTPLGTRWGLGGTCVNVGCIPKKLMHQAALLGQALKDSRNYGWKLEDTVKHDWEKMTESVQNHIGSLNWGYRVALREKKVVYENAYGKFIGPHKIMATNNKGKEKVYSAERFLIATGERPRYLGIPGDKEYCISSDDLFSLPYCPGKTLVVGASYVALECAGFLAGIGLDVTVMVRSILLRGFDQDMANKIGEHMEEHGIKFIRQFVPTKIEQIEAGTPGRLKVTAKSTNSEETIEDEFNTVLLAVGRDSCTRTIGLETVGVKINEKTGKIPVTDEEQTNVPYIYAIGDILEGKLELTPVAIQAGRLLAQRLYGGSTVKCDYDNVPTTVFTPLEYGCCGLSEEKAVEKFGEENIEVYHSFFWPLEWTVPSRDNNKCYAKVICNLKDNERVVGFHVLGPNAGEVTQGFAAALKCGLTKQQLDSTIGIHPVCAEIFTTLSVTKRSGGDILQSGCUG
Chain of Flap endonuclease 1 (Homo sapiens) (P39748 whole entry, looked up): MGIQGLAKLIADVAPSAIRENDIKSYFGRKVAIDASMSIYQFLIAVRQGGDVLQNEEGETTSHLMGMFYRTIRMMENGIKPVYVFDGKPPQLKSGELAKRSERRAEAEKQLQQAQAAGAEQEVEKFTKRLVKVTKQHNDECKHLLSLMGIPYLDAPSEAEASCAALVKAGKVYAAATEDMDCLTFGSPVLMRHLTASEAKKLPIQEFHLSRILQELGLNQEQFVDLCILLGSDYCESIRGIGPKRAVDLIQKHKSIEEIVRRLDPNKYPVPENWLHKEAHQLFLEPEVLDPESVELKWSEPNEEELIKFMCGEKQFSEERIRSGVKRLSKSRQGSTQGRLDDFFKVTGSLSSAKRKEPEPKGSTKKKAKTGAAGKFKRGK
Chain of Methanococcus maripaludis chaperonin (MmCpn) (Q6LX38 1-543): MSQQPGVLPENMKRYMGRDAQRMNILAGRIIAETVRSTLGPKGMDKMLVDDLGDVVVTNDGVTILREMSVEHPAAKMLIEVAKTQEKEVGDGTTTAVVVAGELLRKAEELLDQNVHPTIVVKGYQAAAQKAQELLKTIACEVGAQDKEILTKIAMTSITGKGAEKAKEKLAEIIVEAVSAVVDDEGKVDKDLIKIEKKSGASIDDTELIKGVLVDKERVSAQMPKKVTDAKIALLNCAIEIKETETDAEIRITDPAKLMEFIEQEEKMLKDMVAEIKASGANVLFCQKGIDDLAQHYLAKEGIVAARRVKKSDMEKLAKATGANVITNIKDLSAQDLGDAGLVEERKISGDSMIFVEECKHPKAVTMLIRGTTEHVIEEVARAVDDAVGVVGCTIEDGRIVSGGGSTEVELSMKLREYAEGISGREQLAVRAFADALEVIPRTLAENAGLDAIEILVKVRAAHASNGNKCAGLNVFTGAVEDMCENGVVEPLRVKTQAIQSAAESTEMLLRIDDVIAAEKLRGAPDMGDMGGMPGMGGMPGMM
Chain of Chromobox protein homolog 1 (Homo sapiens) (P83916 whole entry, looked up): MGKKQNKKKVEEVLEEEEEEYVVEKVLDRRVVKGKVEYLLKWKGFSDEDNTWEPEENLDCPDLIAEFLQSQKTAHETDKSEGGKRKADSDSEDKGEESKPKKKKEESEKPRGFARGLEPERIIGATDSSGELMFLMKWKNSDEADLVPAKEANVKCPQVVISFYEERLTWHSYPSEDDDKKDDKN
Chain of DNA polymerase III PolC-type (Bacillus subtilis (strain 168)) (P13267 whole entry, looked up): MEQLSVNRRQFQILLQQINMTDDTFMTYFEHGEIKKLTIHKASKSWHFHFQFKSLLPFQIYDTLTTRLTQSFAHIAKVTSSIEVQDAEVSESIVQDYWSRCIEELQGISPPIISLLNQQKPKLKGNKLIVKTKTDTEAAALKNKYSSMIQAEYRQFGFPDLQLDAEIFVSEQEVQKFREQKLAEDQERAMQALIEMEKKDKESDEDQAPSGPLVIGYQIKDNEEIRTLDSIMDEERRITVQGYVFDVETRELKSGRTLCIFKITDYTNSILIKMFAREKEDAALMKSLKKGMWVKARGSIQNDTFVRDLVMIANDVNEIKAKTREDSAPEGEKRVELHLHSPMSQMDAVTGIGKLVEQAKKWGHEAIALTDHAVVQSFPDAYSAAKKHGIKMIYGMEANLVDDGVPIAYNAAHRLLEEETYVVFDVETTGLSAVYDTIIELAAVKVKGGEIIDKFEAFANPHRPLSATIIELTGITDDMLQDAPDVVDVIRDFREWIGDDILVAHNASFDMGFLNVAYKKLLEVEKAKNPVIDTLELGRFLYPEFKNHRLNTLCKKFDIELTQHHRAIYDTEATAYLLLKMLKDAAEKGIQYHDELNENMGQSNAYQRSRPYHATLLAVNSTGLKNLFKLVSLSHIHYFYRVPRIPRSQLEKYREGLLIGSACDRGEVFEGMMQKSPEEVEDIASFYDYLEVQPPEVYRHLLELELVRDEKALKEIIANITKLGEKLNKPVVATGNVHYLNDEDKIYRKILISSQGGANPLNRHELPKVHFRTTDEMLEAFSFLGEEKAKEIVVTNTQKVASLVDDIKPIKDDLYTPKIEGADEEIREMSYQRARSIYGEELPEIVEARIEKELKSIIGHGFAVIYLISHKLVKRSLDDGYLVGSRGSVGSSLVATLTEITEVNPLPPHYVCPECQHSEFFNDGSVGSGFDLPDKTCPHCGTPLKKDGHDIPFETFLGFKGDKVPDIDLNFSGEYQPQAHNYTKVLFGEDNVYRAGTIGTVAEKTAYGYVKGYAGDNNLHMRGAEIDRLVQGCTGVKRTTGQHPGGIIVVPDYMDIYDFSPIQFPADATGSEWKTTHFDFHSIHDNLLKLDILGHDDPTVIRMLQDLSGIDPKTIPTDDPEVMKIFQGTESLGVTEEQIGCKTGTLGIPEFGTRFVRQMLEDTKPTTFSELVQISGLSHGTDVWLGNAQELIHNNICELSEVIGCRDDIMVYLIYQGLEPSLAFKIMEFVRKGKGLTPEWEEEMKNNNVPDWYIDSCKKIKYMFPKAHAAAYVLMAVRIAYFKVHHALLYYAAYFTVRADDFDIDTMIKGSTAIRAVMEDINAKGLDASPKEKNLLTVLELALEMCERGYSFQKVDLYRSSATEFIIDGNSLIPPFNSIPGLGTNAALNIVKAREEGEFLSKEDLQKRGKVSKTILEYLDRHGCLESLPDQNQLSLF
Chain of Beta-2 adrenergic receptor (Homo sapiens) (P07550 whole entry, looked up): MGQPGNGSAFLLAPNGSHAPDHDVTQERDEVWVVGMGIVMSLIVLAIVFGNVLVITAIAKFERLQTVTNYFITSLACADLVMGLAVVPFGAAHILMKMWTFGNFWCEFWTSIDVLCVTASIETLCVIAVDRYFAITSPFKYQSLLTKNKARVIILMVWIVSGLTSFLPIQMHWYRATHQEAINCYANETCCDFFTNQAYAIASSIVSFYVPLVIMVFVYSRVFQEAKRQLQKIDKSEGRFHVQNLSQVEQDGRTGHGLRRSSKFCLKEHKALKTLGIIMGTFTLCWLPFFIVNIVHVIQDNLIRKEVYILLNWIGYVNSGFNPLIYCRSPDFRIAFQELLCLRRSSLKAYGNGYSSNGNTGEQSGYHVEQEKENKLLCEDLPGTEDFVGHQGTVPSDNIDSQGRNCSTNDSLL

C1CCC(N=C(NC23CC4CC(CC(C4)C2)C3)N2CCOCC2)CC1
inactive: Potency [1] | Potency [2] | outcome [3] | outcome [4] | outcome [5] | Potency [6] | Potency [7] | outcome [8] | Potency [9] | Potency [10] | Potency [11] | Potency [12] | outcome [13] | outcome [14] | outcome [15] | outcome [16] | Potency [17] | activation [18] 1.31% | outcome [19]
4.19%: viability change [19]
